# Laboratory results published in the supplement of paper PMC3334620.
# The full ranking holds about 33,000 sequences; the median of “E-score (-0.5 to 0.5)” is about -0.021, and the highest 2% start at about 0.32. What follows is part of a selection rich in the highest values, with near analogues and random picks from the rest.
# Molecular target: T1, Zap1 (UniProt P47043)
# T1 sequence: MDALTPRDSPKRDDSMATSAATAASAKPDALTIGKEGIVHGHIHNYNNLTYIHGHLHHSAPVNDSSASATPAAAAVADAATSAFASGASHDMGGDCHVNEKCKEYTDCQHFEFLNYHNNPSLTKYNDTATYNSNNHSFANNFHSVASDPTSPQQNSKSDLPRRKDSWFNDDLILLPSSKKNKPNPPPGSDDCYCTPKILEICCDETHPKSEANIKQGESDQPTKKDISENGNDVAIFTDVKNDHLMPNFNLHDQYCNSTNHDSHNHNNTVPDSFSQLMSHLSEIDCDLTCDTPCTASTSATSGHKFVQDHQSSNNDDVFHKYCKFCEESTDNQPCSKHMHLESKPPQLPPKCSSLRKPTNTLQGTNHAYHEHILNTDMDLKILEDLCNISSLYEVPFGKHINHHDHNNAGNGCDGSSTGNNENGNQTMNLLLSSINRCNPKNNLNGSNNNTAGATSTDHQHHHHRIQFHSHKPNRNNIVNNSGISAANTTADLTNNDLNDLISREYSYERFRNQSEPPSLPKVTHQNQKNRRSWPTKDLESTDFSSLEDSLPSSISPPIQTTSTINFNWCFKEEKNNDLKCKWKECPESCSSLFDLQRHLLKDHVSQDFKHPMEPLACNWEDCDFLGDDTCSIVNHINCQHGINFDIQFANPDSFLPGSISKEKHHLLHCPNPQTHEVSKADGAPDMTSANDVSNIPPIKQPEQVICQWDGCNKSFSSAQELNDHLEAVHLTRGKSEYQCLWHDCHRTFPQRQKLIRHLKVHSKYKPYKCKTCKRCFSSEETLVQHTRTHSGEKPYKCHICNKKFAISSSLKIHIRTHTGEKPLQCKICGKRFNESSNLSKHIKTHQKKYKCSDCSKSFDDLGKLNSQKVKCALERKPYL
# Test: PBM E-score (8-mer binding enrichment) (E-score (-0.5 to 0.5)); higher = stronger / more preferred TF binding
# Conditions: protein concentration: 200 nM; construct: GST-full length
# Summary of the method: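 Universal all-10-mer Agilent arrays, fresh or stripped once, were converted to double-stranded form by primer extension. GST-tagged yeast transcription factors from PURExpress in vitro transcription/translation, full-length or DNA-binding domain only, were applied at about 100-200 nM and detected with fluorescent anti-GST. After masliner normalisation, the Universal PBM Analysis Suite scored each ungapped eight-base word together with its reverse complement by E-score.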
row,Sequence,PBM E-score
1,CCGCAACA,0.162
2,ACCCTTCC,0.281
3,GCGTCCCC,-0.249
4,GTTATATA,0.359
5,CGTGAAGC,-0.326
6,ATGGGGTC,0.284
7,AACTACCG,0.179
8,CGTTACAA,0.121
9,ACCCTTTC,0.298
10,ACTCATGC,-0.147
11,AGGGGTAT,0.258
12,CTAGCGAA,-0.221
13,ATCGAATG,-0.106
14,CCTCTAAG,0.139
15,GAACCCTA,0.272
16,AGTTATCA,0.186
17,AACAGGGC,-0.0745
18,GACCCAAA,0.299
19,AAAAGTCG,-0.033
20,ACAGGTTG,0.147
21,AGCCTTAT,-0.0493
22,AGAAGGTA,0.286
23,AAGGTATT,0.199
24,AACCTCGC,0.295
25,CGTACTTC,-0.125

row,Sequence,PBM E-score
1,AGGCCTTG,-0.0709
2,AGACCCTA,0.298
3,AACCCCTG,0.347
4,AGGAACCC,0.104
5,AAAAGGGC,0.149
6,GCGGGTCA,0.367
7,CCGGGTAA,0.246
8,ATAGGTAA,0.323
9,GCGGTTGA,0.149
10,AACTAACC,0.333
11,AAGTTACG,0.17
12,CAGGGGAG,-0.0274
13,ACCCTACG,0.361
14,CAGGGTAA,0.354
15,CATGGGAG,0.0124
16,ATGGGTTC,0.116
17,GAGGGTTA,0.45
18,GTATTCAA,0.123
19,GCCCTCTA,-0.245
20,AGCTGTAG,-0.0501
21,AACCGGGA,0.133
22,CAGCAAGC,-0.389
23,AGGTCGTC,0.0799
24,CTATAACC,0.446
25,ACTGGCTA,-0.0583

row,Sequence,PBM E-score
1,GAGGTCAA,0.21
2,TCACCAGA,0.015
3,GGAGTTAA,0.029
4,CCCCTTGC,-0.0145
5,TGTGAGAA,-0.0687
6,AAACCAAA,0.254
7,CTTACTTC,0.00964
8,GCTGTGGA,-0.0748
9,ACGGTGAA,-0.0282
10,AACCCAAC,0.282
11,CGGTTACC,0.444
12,AAGGGTAC,0.426
13,AATAACAA,0.0521
14,CGTTAGTA,0.0365
15,ACCCCCAT,0.0539
16,GGAGGTAA,0.289
17,CTTGTGAC,0.0651
18,AGCTGAGC,-0.185
19,GTTGGTTA,0.316
20,ATGCAGTG,-0.0561
21,AAGTACCC,0.34
22,ATGGTTAC,0.471
23,GCGCCTAA,0.0328
24,ATGGCCAG,0.268
25,CGGTCTAC,-0.149

row,Sequence,PBM E-score
1,GACCTTAA,0.324
2,GTATCCAA,0.0926
3,GATGGTGA,-0.0368
4,GCCCAAAA,0.179
5,ATGAGCAT,0.049
6,CGCCAATC,-0.11
7,GGGTCACC,0.438
8,CGACCTCA,0.081
9,TAACCATA,0.44
10,AGCTTAAA,0.0882
11,CATGACGC,-0.108
12,TGGGGTAA,0.347
13,GGTTAACC,0.427
14,GTACTGAC,0.0986
15,ATGGGGGG,-0.045
16,AACGTTAC,0.111
17,GCGGGTTA,0.366
18,GCGTTGAC,-0.0667
19,AGTGGCTC,-0.175
20,AAAGGGTT,0.396
21,AGGTCATG,0.416
22,CTGGAGGA,-0.216
23,AAAACCAT,0.283
24,ATGAGGTA,0.324
25,ATGACCCA,0.397

row,Sequence,PBM E-score
1,AACCCTTG,0.444
2,GCGTTACA,0.126
3,ACGTTATC,-0.101
4,ACAAGCCG,-0.223
5,TCATGCGA,-0.00209
6,ACCCGAAA,0.328
7,CCAAGCCA,-0.122
8,ATCAACGC,-0.0956
9,ACCCTGAG,0.378
10,GGGGGTCA,-0.132
11,AAGGTTGC,0.343
12,ATTGGCGG,-0.0834
13,AGCAGTAT,0.0154
14,TCTACACA,0.0487
15,GAGATCCA,-0.0613
16,ACCTTATA,0.339
17,GACAGTAA,0.0265
18,GGCGGTTA,0.324
19,AAACCGAA,0.114
20,ACCTTGAG,0.354
21,ACGGTCAT,0.359
22,AGGTCGTA,0.189
23,TACCCTAA,0.435
24,AGCCACCC,-0.108
25,AACAGGGA,0.044

row,Sequence,PBM E-score
1,AGCAAGCG,-0.192
2,CAGGTTTC,0.198
3,CGTTTGGA,0.0241
4,AAGCACAA,0.154
5,AGTAAAGG,0.132
6,TAAAGGAA,0.00829
7,AGACAAAC,-0.0937
8,TACCTACA,0.137
9,TACAAGTA,0.0103
10,CCAATGCA,-0.0366
11,ACCGCACT,0.109
12,AAACTTGG,0.124
13,GTGACCAA,0.305
14,AAGATGCG,-0.058
15,AGCCCTGA,-0.131
16,GAGTCACC,0.0467
17,AGAAGTAG,-0.123
18,AGGTACTC,0.261
19,GCCATATA,0.0242
20,CTTGAGCC,-0.111
21,GTAACCCA,0.468
22,GCGGGTCC,-0.0967
23,AGGTTGGG,0.232
24,ACCACCCG,0.184
25,GGATAACA,-0.0812

row,Sequence,PBM E-score
1,TAACCGGA,0.364
2,ACAATACC,0.252
3,AGGACCCT,0.226
4,CCTTGTTA,0.12
5,GGAACCTA,0.146
6,GAGTACCA,0.247
7,AAATGAAA,0.23
8,CAACCCTC,0.258
9,AAGGGTTG,0.441
10,CTGAGCCC,-0.179
11,AACGAGAG,-0.138
12,GCATAACC,0.414
13,AACTAAGA,0.0908
14,AGGGTCAT,0.449
15,TGTTAAAA,0.0204
16,GACGGGTA,0.0159
17,AACCCTCT,0.27
18,ATAGGAAC,0.0152
19,GTGCTGTA,-0.06
20,AAATAGCA,-0.171
21,AACGGTTG,0.123
22,GCGTACCA,0.0288
